# In PubChem BioAssay (Tox21):
# A number with no mark means an inactive call. Results filed as inconclusive are left out. Entries that show only a call come without a potency. The source made the active and inactive calls. Unless noted, calls follow the shape of the full dose curve.
# Tests used:
# [1] = Nuclear factor erythroid 2-related factor 2/antioxidant responsive element (Nrf2/ARE) small molecule agonists: qHTS cell viability counter screen in human keratinocytes (AID 1919968; active = well fitted curve in the direction sought with a large enough effect in the repeat runs; an effect the other way counts as inactive or inconclusive; also: nearly all actives have a fitted effect of over 55% in size; also: potency is read from the fitted curve at half-maximal effect)
# Outline: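 KeratinoSens HaCaT cells, 1,500/well, preincubated 5 h, then exposed to compounds in DMSO for 23 h at 37 C/5% CO2. Viability read as CellTiter-Fluor fluorescence after 1 h, in the same wells as the ARE-luciferase read.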
# [2] = Nuclear factor erythroid 2-related factor 2/antioxidant responsive element (Nrf2/ARE) small molecule agonists: luciferase reporter gene qHTS assay in human keratinocytes (AID 1919969); also: nearly all actives have a fitted effect of over 35% in size; also: potency is read from the fitted curve at half-maximal effect
# [3] = target: Gonadotropin-releasing hormone receptor (Homo sapiens) (UniProt P30968); assay: Human gonadotropin-releasing hormone receptor (GnRHR) small molecule agonists, calcium flux assay in GnRHR-HEK293 cells (AID 1920063); also: nearly all actives have a fitted effect of over 35% in size
# Outline: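 HEK293 cells stably expressing human GnRHR were dye-loaded for 1 h at 37 C. Compound was added in agonist mode and fluorescence (Ex/Em 480/540) recorded kinetically for 3 min. Fifteen concentrations, triplicates.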
# [4] = target: KiSS-1 receptor (Homo sapiens) (UniProt Q969F8); assay: Human kisspeptin (KISS1R) small molecule agonists, calcium flux assay in KISS1R-HEK293 cells (AID 1920064; active = well fitted curve in the direction sought with a large enough effect in the repeat runs; an effect the other way counts as inactive or inconclusive)
# Outline: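 HEK293 cells stably expressing human KISS1R were loaded with calcium dye for 1 h at 37 C, then given compound; fluorescence (Ex/Em 480/540) was read kinetically for 3 min. Fifteen concentrations, triplicate.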
# [5] = G protein-coupled receptor (GPCR) small molecule agonists, calcium flux assay: HEK293 wild type cell line counter screen (AID 1920065)
# Outline: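 Wild-type HEK293 cells plated 18 h, loaded with calcium dye 1 h at 37 C, then compounds added in agonist mode (ATP as positive control). Kinetic fluorescence Ex/Em 480/540 recorded 3 min at 1 sec intervals; 15 concentrations, triplicate.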
# [6] = p53 small molecule agonists, cell-based qHTS assay with human liver microsomes (AID 1963577);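 also: p53 response element beta-lactamase reporter cells with liver microsomes plus NADPH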
# Outline: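 In this qHTS, p53 response-element beta-lactamase cells receive test compound together with a microsome/NADPH activating system (0.5 mg/mL final each) and are incubated 16 h at 37 C before LiveBLAzer fluorescence detection.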
# [7] = p53 small molecule agonists, cell-based qHTS assay with rat liver microsomes (AID 1963578)
# Outline: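 Agonist mode in p53RE-bla reporter cells, with compounds co-incubated 16 h at 37 C alongside 0.5 mg/mL rat liver microsomes and 0.5 mg/mL NADPH (final), followed by a 2 h LiveBLAzer detection step.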
# [8] = p53 small molecule agonists, cell-based qHTS assay with human liver microsomes: qHTS cell viability counter screen (AID 1963579); also: nearly all actives have a fitted effect of over 45% in size; also: potency is read from the fitted curve at half-maximal effect
# Outline: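 Metabolically activated exposure: compounds, human liver microsomes and NADPH (0.5 mg/mL final apiece) were added to p53RE-bla cells seeded 5 h earlier, left 16 h at 37 C, and then assessed for viability by CellTiter-Glo luminescence.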
# [9] = p53 small molecule agonists, cell-based qHTS assay: qHTS cell viability counter screen (AID 1963581); also: nearly all actives have a fitted effect of over 45% in size
# Outline: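 p53RE-bla HCT-116 cells, compounds added 5 h after plating and incubated 16 h at 37 C. Cytotoxicity measured in the same wells as intracellular ATP by CellTiter-Glo luminescence after 30 min at room temperature.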
# [10] = p53 small molecule agonists, cell-based qHTS assay (AID 1963582; active = well fitted activation curve with a large enough effect in the signal ratio in the repeat runs, not every such curve was filed as active; the % refers to the signal ratio)
# Outline: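 p53RE-bla reporter cells, compounds added in DMSO after 5 h plating, incubated 16 h at 37 C. Beta-lactamase read via 2 h room-temperature LiveBLAzer B/G FRET substrate, fluorescence intensity.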
# [11] = target: 5-hydroxytryptamine receptor 2A (Homo sapiens) (UniProt P28223); assay: 5-hydroxytryptamine receptor 2A (HTR2A) small molecule antagonists, cell-based qHTS assay (AID 1963586); also: nearly all actives have a fitted effect of over 45% in size
# Outline: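 Antagonist-mode intracellular calcium assay: DOI (4 nM) added after 5 min compound pre-incubation at room temperature to dye-loaded HTR2A-CHO cells. Fluorescence followed for 3 min, sampled every second.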
# [12] = target: 5-hydroxytryptamine receptor 2A (Homo sapiens) (UniProt P28223); assay: 5-hydroxytryptamine receptor 2A (HTR2A) small molecule agonists, cell-based qHTS assay (AID 1963587); also: nearly all actives have a fitted effect of over 30% in size
# Outline: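 HTR2A-CHO cells, plated 18 h at 37 C/5% CO2, dye-loaded 1 h at 37 C; compounds in DMSO added by pin tool (agonist mode). Intracellular calcium flux read as kinetic fluorescence on FDSS over 2 min at 1 s intervals.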
# [13] = target: Muscarinic acetylcholine receptor M1 (Homo sapiens) (UniProt P11229); assay: Cholinergic receptor muscarinic 1 (CHRM1) small molecule antagonists, cell-based qHTS assay (AID 1963588); also: nearly all actives have a fitted effect of over 40% in size
# Outline: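 CHRM1-CHO calcium-flux assay, antagonist mode. Cells were seeded 18 h, dye-loaded 1 h at 37 C and given compound for 5 min at RT, then acetylcholine was added at 50nM. FDSS fluorescence was read 3 min; 15 concentrations, three runs.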
# [14] = target: Muscarinic acetylcholine receptor M1 (Homo sapiens) (UniProt P11229); assay: Cholinergic receptor muscarinic 1 (CHRM1) small molecule agonists, cell-based qHTS assay (AID 1963589); also: nearly all actives have a fitted effect of over 35% in size
# Outline: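 CHO cells stably expressing human CHRM1 were loaded with calcium dye for 1 h at 37 C, then compound was added in agonist mode. Intracellular calcium fluorescence was followed kinetically at 1 s intervals. Fifteen concentrations were tested in three independent runs.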
# [15] = cAMP Responsive Elements (CRE) small molecule agonists, cell-based qHTS assay (AID 1963590)
# Outline: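 CRE-bla HEK 293T cells, 2,000/well in DMEM with 10% dialyzed FBS and 25 mM HEPES, pre-incubated 18 h at 37 C, then exposed to compound 3 h at 37 C. Beta-lactamase reporter read with LiveBLAzer B/G FRET substrate after 2 h at room temperature.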
# [16] = cAMP Responsive Elements (CRE) small molecule antagonists, cell-based qHTS assay (AID 1963591; active = well fitted inhibition curve with a large enough effect in the signal ratio in the repeat runs, not every such curve was filed as active; the % refers to the signal ratio)
# Outline: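 CRE-bla HEK293T cells plated 18 h, then given compound plus NKH477 at 0.25 uM final for 3 h at 37C. Beta-lactamase reporter read with LiveBLAzer B/G FRET substrate after 2 h at room temperature.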
# [17] = target: D(2) dopamine receptor (Homo sapiens) (UniProt P14416); assay: Dopamine D2 receptor (DRD2) small molecule agonists, cell-based qHTS assay (AID 1963594); also: nearly all actives have a fitted effect of over 35% in size
# Outline: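 HEK293 cells stably expressing DRD2 were cultured 24 h at 37 C, then given Ro20-1724 (0.1 mM final) and compounds for 10 min at room temperature. NKH477 (200nM) was then added for 30 min. cAMP was read by HTRF.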
# [18] = target: D(2) dopamine receptor (Homo sapiens) (UniProt P14416); assay: Dopamine D2 receptor (DRD2) small molecule antagonists, cell-based qHTS assay (AID 1963595; active = well fitted inhibition curve with a large enough effect in the signal ratio in the repeat runs, with a control signal flat; the % refers to the signal ratio; also: potency is read from the fitted curve at half-maximal effect)
# Outline: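 In this cell-based antagonist screen, compounds act for 10 min at room temperature before a 30 min challenge with 12 nM quinpirole and 200 nM NKH477. cAMP is quantified by HTRF competition in DRD2-HEK293 cells containing 0.1 mM Ro20-1724.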
# [19] = target: Beta-2 adrenergic receptor (Homo sapiens) (UniProt P07550); assay: Adrenergic beta2 receptor (ADRB2) small molecule agonists, cell-based qHTS assay (AID 1963593); also: potency is read from the fitted curve at half-maximal effect
# Outline: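 CHO cells stably over-expressing ADRB2 were plated overnight at 37C, then dosed with compounds plus a stimulation mix containing 100uM IBMX and 25uM Ro-20-1724 for 0.5hr at room temperature. cAMP was measured by HTRF competition, 1hr.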
# [20] = target: Beta-2 adrenergic receptor (Homo sapiens) (UniProt P07550); assay: Adrenergic beta2 receptor (ADRB2) small molecule antagonists, cell-based qHTS assay (AID 1963592); also: series mostly up to about 92 µM; nearly all actives have a fitted effect of over 50% in size
# Outline: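 Cells (CHO, stable ADRB2 overexpression) incubated 18-20hr at 37C; compounds added from DMSO; agonist mix (1nM isoproterenol, 100uM IBMX, 25uM Ro-20-1724) added; 0.5hr RT; d2-cAMP and anti-cAMP-cryptate added; 1hr RT; 665/615 nm read.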
# Sequence of Gonadotropin-releasing hormone receptor (Homo sapiens) (P30968 whole entry, looked up): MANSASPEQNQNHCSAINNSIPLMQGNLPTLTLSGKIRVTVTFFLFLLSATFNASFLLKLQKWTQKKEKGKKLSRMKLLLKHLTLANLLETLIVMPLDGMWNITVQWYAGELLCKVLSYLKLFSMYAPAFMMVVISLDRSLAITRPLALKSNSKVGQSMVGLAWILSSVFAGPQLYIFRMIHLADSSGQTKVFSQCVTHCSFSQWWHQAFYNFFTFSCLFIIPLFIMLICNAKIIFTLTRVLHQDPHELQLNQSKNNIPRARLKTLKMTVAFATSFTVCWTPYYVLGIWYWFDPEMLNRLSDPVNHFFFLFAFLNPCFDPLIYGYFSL
# Sequence of D(2) dopamine receptor (Homo sapiens) (P14416 whole entry, looked up): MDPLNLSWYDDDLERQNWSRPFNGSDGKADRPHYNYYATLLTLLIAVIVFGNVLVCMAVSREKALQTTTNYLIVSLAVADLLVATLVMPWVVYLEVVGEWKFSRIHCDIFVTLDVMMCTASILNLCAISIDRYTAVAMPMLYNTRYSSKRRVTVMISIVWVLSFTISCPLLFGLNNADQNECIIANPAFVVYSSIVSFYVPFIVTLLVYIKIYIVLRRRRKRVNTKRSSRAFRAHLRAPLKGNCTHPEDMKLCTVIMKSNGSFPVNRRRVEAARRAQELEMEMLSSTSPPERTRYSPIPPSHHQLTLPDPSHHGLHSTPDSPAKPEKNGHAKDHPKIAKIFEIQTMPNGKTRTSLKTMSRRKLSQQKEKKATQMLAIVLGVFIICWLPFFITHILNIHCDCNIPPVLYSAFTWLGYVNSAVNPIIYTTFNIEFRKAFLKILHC
# Sequence of Beta-2 adrenergic receptor (Homo sapiens) (P07550 whole entry, looked up): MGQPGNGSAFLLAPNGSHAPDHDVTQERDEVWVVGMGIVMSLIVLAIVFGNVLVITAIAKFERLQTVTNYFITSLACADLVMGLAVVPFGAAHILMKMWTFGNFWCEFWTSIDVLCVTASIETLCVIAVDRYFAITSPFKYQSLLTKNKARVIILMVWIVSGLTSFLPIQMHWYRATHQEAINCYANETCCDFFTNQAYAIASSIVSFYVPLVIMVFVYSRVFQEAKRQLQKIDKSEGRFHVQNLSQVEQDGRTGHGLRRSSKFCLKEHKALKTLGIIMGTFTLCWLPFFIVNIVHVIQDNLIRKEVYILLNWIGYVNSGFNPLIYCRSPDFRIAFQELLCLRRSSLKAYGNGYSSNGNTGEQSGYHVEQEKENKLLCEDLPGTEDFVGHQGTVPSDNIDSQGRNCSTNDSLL
# Sequence of Muscarinic acetylcholine receptor M1 (Homo sapiens) (P11229 whole entry, looked up): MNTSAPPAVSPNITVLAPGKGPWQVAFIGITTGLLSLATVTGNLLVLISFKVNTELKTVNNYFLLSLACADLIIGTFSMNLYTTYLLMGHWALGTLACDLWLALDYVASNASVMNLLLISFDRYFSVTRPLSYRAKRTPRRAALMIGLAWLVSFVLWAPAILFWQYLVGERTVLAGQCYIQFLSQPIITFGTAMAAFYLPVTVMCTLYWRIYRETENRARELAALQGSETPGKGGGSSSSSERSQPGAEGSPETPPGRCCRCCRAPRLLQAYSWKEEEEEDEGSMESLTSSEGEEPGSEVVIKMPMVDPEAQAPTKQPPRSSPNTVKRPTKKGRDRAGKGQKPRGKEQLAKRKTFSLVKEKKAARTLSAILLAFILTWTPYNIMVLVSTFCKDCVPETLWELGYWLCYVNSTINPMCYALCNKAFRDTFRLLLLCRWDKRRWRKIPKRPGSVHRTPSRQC
# Sequence of 5-hydroxytryptamine receptor 2A (Homo sapiens) (P28223 whole entry, looked up): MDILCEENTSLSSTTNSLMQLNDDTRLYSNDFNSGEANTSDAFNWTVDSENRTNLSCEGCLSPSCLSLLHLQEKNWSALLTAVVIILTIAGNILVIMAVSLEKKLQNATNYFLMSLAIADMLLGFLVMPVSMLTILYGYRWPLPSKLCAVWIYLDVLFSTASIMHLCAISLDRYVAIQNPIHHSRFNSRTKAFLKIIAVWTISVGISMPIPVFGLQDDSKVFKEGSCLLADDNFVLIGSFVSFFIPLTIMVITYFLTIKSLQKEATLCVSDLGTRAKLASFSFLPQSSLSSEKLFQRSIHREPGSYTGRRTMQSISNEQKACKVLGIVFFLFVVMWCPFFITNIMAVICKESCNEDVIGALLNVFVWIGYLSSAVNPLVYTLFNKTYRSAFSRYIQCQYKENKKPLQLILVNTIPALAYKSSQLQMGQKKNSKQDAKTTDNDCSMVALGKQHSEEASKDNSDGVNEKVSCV
# Sequence of KiSS-1 receptor (Homo sapiens) (Q969F8 whole entry, looked up): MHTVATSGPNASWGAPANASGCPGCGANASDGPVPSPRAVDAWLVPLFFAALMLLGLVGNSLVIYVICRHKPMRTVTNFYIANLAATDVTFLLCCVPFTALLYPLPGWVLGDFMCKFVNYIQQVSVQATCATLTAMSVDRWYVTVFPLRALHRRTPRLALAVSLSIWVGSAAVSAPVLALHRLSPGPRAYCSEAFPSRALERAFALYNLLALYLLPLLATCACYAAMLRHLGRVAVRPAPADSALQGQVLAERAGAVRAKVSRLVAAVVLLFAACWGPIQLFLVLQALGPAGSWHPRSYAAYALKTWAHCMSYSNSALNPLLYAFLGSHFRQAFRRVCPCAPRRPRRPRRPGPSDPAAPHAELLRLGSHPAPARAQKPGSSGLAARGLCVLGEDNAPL
compound,measurement,setting,value
CC(C)CCCC(C)(C)O,Potency,[1],inactive
same,Potency,[2],inactive
same,Potency,[3],inactive
same,outcome,[4],inactive
same,outcome,[5],inactive
same,Potency,[6],inactive
same,Potency,[7],inactive
same,Potency,[8],inactive
same,Potency,[9],inactive
same,Potency,[10],inactive
same,Potency,[11],inactive
same,Potency,[12],inactive
same,Potency,[13],inactive
same,Potency,[14],inactive
same,Potency,[15],inactive
same,Potency,[16],inactive
same,Potency,[17],inactive
same,Potency,[18],inactive
C[n+]1cc2c3c(ccc2c2ccc4cc5c(cc4c21)OCO5)OCO3,Potency,[1],1.64 µM (active)
same,Potency,[2],1.46 µM (active)
same,activity change,[3],"3.58% [at 11.8 µM, active compounds read high]"
same,activation,[4],0.698% [at 15.8 µM]
same,activation,[5],3.71% [at 11.8 µM]
same,activation,[6],-8.2% [at 13.5 µM]
same,activation,[7],-6.71% [at 13.6 µM]
same,Potency,[8],9.73 µM (active)
same,"activity change, negative = cytotoxicity",[9],-21.2% [at 13.5 µM]
same,activation,[10],-0.417% [at 13.5 µM]
same,"activity, negative = inhibition",[11],8.48% [at 12.7 µM]
same,activation,[12],10.7% [at 15.9 µM]
same,"activity, negative = inhibition",[13],-0.831% [at 12.6 µM]
same,activation,[14],0.0411% [at 15.8 µM]
same,Potency,[19],9.2 µM (active)
same,Potency,[18],13 µM (active)
N#CCc1ccc(Cl)cc1Cl,Potency,[1],inactive
same,Potency,[2],inactive
same,Potency,[3],inactive
same,outcome,[4],inactive
same,outcome,[5],inactive
same,Potency,[6],inactive
same,Potency,[7],inactive
same,Potency,[8],inactive
same,Potency,[9],inactive
same,Potency,[10],inactive
same,Potency,[11],inactive
same,Potency,[12],inactive
same,Potency,[13],inactive
same,Potency,[14],inactive
same,Potency,[15],inactive
same,Potency,[16],inactive
same,Potency,[20],inactive
same,Potency,[18],inactive
O=C(O)c1snc(Cl)c1Cl,Potency,[1],inactive
same,Potency,[2],68.6 µM (active)
same,Potency,[3],inactive
same,outcome,[4],inactive
same,outcome,[5],inactive
same,Potency,[6],inactive
same,Potency,[7],inactive
same,Potency,[8],inactive
same,Potency,[9],inactive
same,Potency,[10],inactive
same,Potency,[11],inactive
same,Potency,[12],inactive
same,Potency,[13],inactive
same,Potency,[14],inactive
same,Potency,[15],inactive
same,Potency,[16],inactive
same,Potency,[20],inactive
same,Potency,[17],inactive
same,Potency,[18],inactive
CC(O)c1ccccc1 (stereo not drawn),Potency,[1],inactive
same,Potency,[2],inactive
same,Potency,[3],inactive
same,outcome,[4],inactive
same,outcome,[5],inactive
same,Potency,[6],inactive
same,Potency,[7],inactive
same,Potency,[8],inactive
same,Potency,[9],inactive
same,Potency,[10],inactive
same,Potency,[11],inactive
same,Potency,[12],inactive
same,Potency,[13],inactive
same,Potency,[14],inactive
same,Potency,[15],inactive
same,Potency,[16],inactive
same,Potency,[20],inactive
same,Potency,[18],inactive
COC(=O)c1cc(C(=O)OC)cc(S(=O)(=O)O)c1,Potency,[1],inactive
same,Potency,[2],inactive
same,Potency,[3],inactive
same,outcome,[4],inactive
same,outcome,[5],inactive
same,Potency,[6],inactive
same,Potency,[7],inactive
same,Potency,[8],inactive
same,Potency,[9],inactive
same,Potency,[10],inactive
same,Potency,[11],inactive
same,Potency,[12],inactive
same,Potency,[13],inactive
same,Potency,[14],inactive
same,Potency,[15],inactive
same,Potency,[16],inactive
same,Potency,[20],inactive
same,Potency,[17],inactive
same,Potency,[18],inactive
